Test results from the supplement of paper PMC11417369.
± gives the standard deviation of the averaged measurements. Over roughly 25,000 sequences, “ln(normalized median fluorescence intensity)” has its median near 8.9; the highest 2% begin near 10. What follows is part of a selection rich in the highest values, with near analogues and random picks from the rest.

What follows are sequences tested on PfAP2-LT AP2 domain (GST-tagged) (assay: gcPBM binding intensity (ln(normalized median fluorescence intensity)); higher = stronger DNA binding).
Outline: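 Plasmodium falciparum DNA-binding domains carrying a GST tag were expressed in E. coli and applied for 1 h, at about 25 μg on average, to an Agilent 4 × 180k array. The array held primer-extended double-stranded 36-bp intergenic genomic probes together with negative controls, and binding took place in 1× PBS with 1% milk, 0.2 mg/ml BSA, 0.5% salmon testes DNA and 0.03% Triton X-100. An Alexa488 anti-GST antibody detected bound protein, and the array was scanned at 488 nm. Binding intensity is taken as the highest Masliner-normalised natural-log median intensity across replicate spots of either probe orientation.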
For “CATACATACAAACACACACACACACCGATATATATA [CACACA_site8952]”, the “gcPBM binding intensity (ln)” value was 10.29 ± 0.092. In the case of “GTTACATACAGATACACACACATATATATATATATA [CACACA_site4652]”, the “gcPBM binding intensity (ln)” value is reported as 10.2 ± 0.4. In the case of “AACACATACAAACACACACACAAAAAAAAAAAAAAA [CACACA_site393]”, the “gcPBM binding intensity (ln)” value is reported as 9.65 ± 0.49. In the case of “TTATATATATATATATGTACACATATATAACATGAT [XGTACX_site6643]”, the “gcPBM binding intensity (ln)” value is reported as 9.19 ± 0.28. With “TAAAAATATAAAACATGTACATATATGCATATATTT [XGTACX_site8093]” the “gcPBM binding intensity (ln)” value was 8.86 ± 0.48. In the case of “AATATAAGGATATATACACACATAAATACATACATA [CACACA_site7859]”, the “gcPBM binding intensity (ln)” value is reported as 9.25 ± 0.45. In the case of “CAAACACCCAAACACACACACACATACATACATACA [CACACA_site8044]”, the “gcPBM binding intensity (ln)” value is reported as 9.98 ± 0.15. “GCTAAAAGTATATGCACACACATATAGATGCACATA [CACACA_site6868]” was tested, and the “gcPBM binding intensity (ln)” value was 9.34 ± 0.33. For “CATATACATACACATACACACATACAGACATACACA [CACACA_site6919]”, the “gcPBM binding intensity (ln)” value was 9.63 ± 0.2. “AATAAAATAATAGGCACACATATATATATATATTAT [CACACA_site273]” was tested, and the “gcPBM binding intensity (ln)” value was 9.2 ± 0.37. In the case of “TGAACAACTATTACTGCACACATTCTTACACTATAT [CACACA_site4533]”, the “gcPBM binding intensity (ln)” value is reported as 9.41 ± 0.45. In the case of “AACAGACATACATACACACATACATACAGACATACA [CACACA_site1942]”, the “gcPBM binding intensity (ln)” value is reported as 9.64 ± 0.45. In the case of “ATATTATTTTAAAGTACACACATATATTAATATATA [CACACA_site2315]”, the “gcPBM binding intensity (ln)” value is reported as 8.76 ± 0.38. In the case of “AAGCATACATCAAGCACACACACACCCACAGAGACA [CACACA_site4362]”, the “gcPBM binding intensity (ln)” value is reported as 9.91 ± 0.22. With “AAAAAAAAAAAAAACACACACACATAGACCTCCAAT [CACACA_site3563]” the “gcPBM binding intensity (ln)” value was 10.2 ± 0.26. For “AAAAGGAACAGACACACACACATATATATATATATA [CACACA_site3587]”, the “gcPBM binding intensity (ln)” value was 10.3 ± 0.29. For “AATGTGCAAACAAACTGTACTTTTTTTTTTTTTTTT [XGTACX_site928]”, the “gcPBM binding intensity (ln)” value was 8.86 ± 0.26. For “ATATATAAAATTATATGTACATATATAATATATATA [XGTACX_site529]”, the “gcPBM binding intensity (ln)” value was 8.77 ± 0.39. In the case of “CTATAAAAATATAATTGTACAAATTTTTATATCTTA [XGTACX_site7722]”, the “gcPBM binding intensity (ln)” value is reported as 8.35 ± 0.45. For “TAAACAGACATATAAACACACATATAAACCGACATA [CACACA_site2478]”, the “gcPBM binding intensity (ln)” value was 9.4 ± 0.48. In the case of “AGGATACACGGACACACACACATATAGATTTATATA [CACACA_site6552]”, the “gcPBM binding intensity (ln)” value is reported as 9.78 ± 0.51. With “TTCAAAGGGAAATTAACACACACATATATATATATA [CACACA_site8777]” the “gcPBM binding intensity (ln)” value was 9.71 ± 0.2. For “AAAAATTATGGACACACACACATATATATATATATT [CACACA_site4717]”, the “gcPBM binding intensity (ln)” value was 9.8 ± 0.11. With “CCCATGTAATATTAAACACACACTCATATAACACAA [CACACA_site7906]” the “gcPBM binding intensity (ln)” value was 9.36 ± 0.26. With “TATAATCCATAAGAAGCACACACATATATATATATT [CACACA_site8394]” the “gcPBM binding intensity (ln)” value was 9.41 ± 0.3. With “TCTTGTATACGGCATGCATGTTAGCACATACGGACA [TGCATGCA_site146]” the “gcPBM binding intensity (ln)” value was 8.9 ± 0.32. In the case of “ATTTTTTTTAAACGAAGTACAATTTGTGCATTGGAA [XGTACX_site8109]”, the “gcPBM binding intensity (ln)” value is reported as 8.45 ± 0.39. For “AAAAATGAGAAACACACACACATATATATATATATA [CACACA_site2228]”, the “gcPBM binding intensity (ln)” value was 9.94 ± 0.19. In the case of “TATGAATATCTATACACACACATATATATACTCACT [CACACA_site1597]”, the “gcPBM binding intensity (ln)” value is reported as 9.39 ± 0.36. “AAAATTCATATATACACACACGCACATATATATATA [CACACA_site90]” was tested, and the “gcPBM binding intensity (ln)” value was 9.71 ± 0.21. With “TACATATACAGACACACACACACACCCCCACAAAAA [CACACA_site495]” the “gcPBM binding intensity (ln)” value was 10.45 ± 0.099. For “AAAAAAAACAGACACACACACAAATATATAAAAATA [CACACA_site1172]”, the “gcPBM binding intensity (ln)” value was 9.94 ± 0.35. In the case of “AAAAAAAAAAAAAATATATATATATATATATATATA [CACACA_negctrl_site540]”, the “gcPBM binding intensity (ln)” value is reported as 10.1 ± 0.25. “AAAAAATCAAAACACACACACACACCCAAAAAAAAA [CACACA_site1444]” was tested, and the “gcPBM binding intensity (ln)” value was 10.2 ± 0.37. With “TGTGAATATATCTTTAAAAAGGATAAATAATAATTT [CACACA_negctrl_site507]” the “gcPBM binding intensity (ln)” value was 8.47 ± 0.52. With “GGTGATAATAAGCATACACACACACCCAAAAAAAAA [CACACA_site8137]” the “gcPBM binding intensity (ln)” value was 9.59 ± 0.35. In the case of “AAGTAAAAAAATAGCACACACACAAAAACACAGACA [CACACA_site4839]”, the “gcPBM binding intensity (ln)” value is reported as 10.1. “AAACATAAGGGACACACACACATATATATATATATA [CACACA_site5920]” was tested, and the “gcPBM binding intensity (ln)” value was 10.2 ± 0.27. “ACATTATATTTGGACTGTACTAATATATTGTTATAT [XGTACX_site5573]” was tested, and the “gcPBM binding intensity (ln)” value was 8.91 ± 0.42. With “GTAAGAAACGGACACACACACATATATATATATATA [CACACA_site4593]” the “gcPBM binding intensity (ln)” value was 10.39 ± 0.05. With “AACATATATAAATACACACACATATATATATGAAAT [CACACA_site4312]” the “gcPBM binding intensity (ln)” value was 9.51 ± 0.26. With “ACATAATTAACAAATACACACACACCCACCCACAAA [CACACA_site8069]” the “gcPBM binding intensity (ln)” value was 10.3 ± 0.13. In the case of “AGAAAAAAATAATGTACACACACATATATGTTTATA [CACACA_site7946]”, the “gcPBM binding intensity (ln)” value is reported as 9.14 ± 0.36. With “TAAACACCCATATAAACACACATATAAACACCCATA [CACACA_site5382]” the “gcPBM binding intensity (ln)” value was 9.4 ± 0.21. “TAACCATACATACATACACACACACCCACATATATA [CACACA_site8951]” was tested, and the “gcPBM binding intensity (ln)” value was 9.95 ± 0.13. For “GTATTATAGTATAATACACACCCAAATATTAAAAAG [CACACA_site7404]”, the “gcPBM binding intensity (ln)” value was 9.02 ± 0.41. In the case of “AAAAAAAAAAAAAAAAAAAAACACCCAAAAAAATAT [XGTACX_negctrl_site210]”, the “gcPBM binding intensity (ln)” value is reported as 8.86 ± 0.44. For “CATATTTGGAAACACACACACATATTTATATATATA [CACACA_site3569]”, the “gcPBM binding intensity (ln)” value was 9.62 ± 0.38. For “CACAAACAAAGACACACACACACACGCACAAAAATG [CACACA_site7193]”, the “gcPBM binding intensity (ln)” value was 10.3 ± 0.21.
